Most compounds without a hit are left out; they make up all but 3% or so of the library.
esBAF inh: Bmi1 luciferase reporter increase in mESCs, primary screen, esBAF inhibitor project, mouse ES cells, Bmi1 luciferase knock-in, single point; 24 h; 100% = twice the neutral-well signal; reporter increase, % at 12.5 µM; 350,000 tested, 2% active; AID 602393, 2012; in the data active = activation above about 40%; inconclusive = no clear call, values can overlap the other calls;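 also: 0% = median of the plate's neutral control wells and 100% = double that signal; a rise in the Bmi1 reporter signal indicates esBAF inhibition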
Wnt bcat act: Wnt/beta-catenin pathway activators, primary screen, cell-based, plate reader, single point. Wnt/beta-catenin reporter cell assay, activator. activation, % at 9.35 µM. 300,000 tested, 1.2% active; in the data active = activation above about 30%, passing the limit was not always enough; inconclusive = no clear call, values can overlap the other calls;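 also: 0% = neutral control wells and 100% = positive control wells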
MITF TRPM1 HTS: activators of MITF-driven TRPM1 promoter reporter, primary screen, cell-based, SK-MEL-5, luciferase, single point; 300,000 tested, 0.75% active; SK-MEL-5 TRPM1-promoter luciferase, 24 h; % of positive control, neutral wells = 0; activation, % at 12.5 µM;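 active = mean activation of at least 80% with every replicate also reaching 80%; inconclusive = mean reaches 80% but some replicate falls short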;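 also: 0% = neutral control wells and 100% = parthenolide positive control wells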
C2C12 statin: suppressors of statin myotoxicity in C2C12 myotubes, primary screen, cell-based, single point, plate reader; C2C12 myotubes + simvastatin, ATP luminescence, 48 h; scaled: DMSO 0, geranylgeraniol control 100; rescue of ATP level, % at 7.49 µM; 330,000 tested, 0.78% active;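 active = mean ATP rescue above about 67%, or every replicate alone reaching that limit, limit read from the data, passing the limit was not always enough; inconclusive = no clear call, values can overlap the other calls; inactive = mean under the limit and some replicate under it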;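 also: myotubes were challenged with 10 µM simvastatin during compound exposure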
An asterisk follows results filed as active; ? = inconclusive; . = no result given.

SMILES	esBAF inh	Wnt bcat act	MITF TRPM1 HTS	C2C12 statin
CCOc1ccccc1N1CCN(C(=O)CNC(=O)c2sc3ccccc3c2Cl)CC1	0	-6	-3	0
N/C(=N\OC(=O)c1ccc2ccccc2c1)c1ccncc1	.	34*	?	.
O=C(/C=C/c1ccccc1)NCCC1=CCCCC1	71*	28	40	1
N#CC1(c2ccc(NC(=O)c3ccccc3)cc2)CCCC1	19	.	40	.
CN(C)CCSc1nc(N)c2c3c(sc2n1)CN(C)CC3	-4	.	17	14
Cc1ccc(-c2noc(-c3cc4ccccc4oc3=O)n2)cc1	21	.	55	-3
FC(F)(F)c1ccc(CN2C[C@@H]3C(c4ccccc4)C4(c5cccnc5)CC3(C4)[C@H]2c2ccccc2)cc1 (stereo partly specified)	-5	-22	-1	-14
CC(=O)N1c2ccc(S(=O)(=O)N(C)CC(=O)NCc3ccccc3)cc2CC1C (stereo unspecified)	4	-1	-4	15
COc1ccc(CCNS(=O)(=O)CCNC(=O)c2ccccc2)cc1	4	0	0	-7
O=C(COc1ccc(F)c(Cl)c1)NC(=O)NC1CCCC1	8	-2	.	0
Cc1noc(C)c1NC(=O)Nc1cccc2c1O[C@@H](CN(C)S(=O)(=O)c1ccccc1)[C@H](C)CN([C@H](C)CO)C2=O	0	.	.	6
CCOC(=O)c1ccc(NC(=O)CC2SCCNC2=O)cc1 (stereo unspecified)	22	41*	.	-1
CC(=O)Nc1ccc(CC(=O)Nc2ccc3c(c2)OC2(CCCC2)O3)cc1	46*	-6	.	-1
C[C@@H]1CN([C@H](C)CO)C(=O)CCCn2cc(nn2)CO[C@@H]1CN(C)S(=O)(=O)c1ccc(-c2ccccc2)cc1	-7	.	.	-20
COc1ccc(NC(=O)CCCC(=O)c2ccccc2)cc1OC	1	5	.	11
CC1=C(C(=O)Nc2ccccc2C)C(c2ccc(C)o2)N2C(=O)CSC2=N1 (stereo unspecified)	0	0	-2	78*
Cc1cc(C(=O)Nc2ccc3c(c2)C(=O)N(C)[C@H]2CC[C@@H](CC(=O)NCc4ccc(-c5ccccc5)cc4)O[C@@H]2CO3)no1	17	.	.	0
Cc1cc(OCc2cc(C(=O)N(C)CCc3cnn(C)c3)no2)cc(C)c1Cl	74*	0	57	-2
O/N=C(\Cc1cscn1)c1ccc(O)cc1O	49*	-3	4	2
C=CCc1c(C)nc2c(-c3ccccc3)cnn2c1N1CCOCC1	84*	40*	76	-10
C[C@H](CO)N1C[C@H](C)[C@H](CN(C)C(=O)NC2CCCCC2)OCCCC[C@H](C)Oc2ccc(NC(=O)Nc3cccc4ccccc34)cc2C1=O	5	.	.	137*
CN(C)C(=O)[C@H]1[C@H](CO)[C@H]2Cn3c(ccc(C4=CCCC4)c3=O)[C@H]2N1Cc1ccccn1	5	.	.	-2
Cc1csc(N/N=C/c2c(F)cccc2Cl)n1	45*	8	19	-19
Clc1cccc(-c2cc3nc4c(c(N5CCN(c6cnccn6)CC5)n3n2)CCCC4)c1	47*	3	47	-17
CC(=O)c1cccc(NC(=O)CNC(=O)c2cc3ccccc3o2)c1	0	1	-22	3
SMILES	esBAF inh	Wnt bcat act	MITF TRPM1 HTS	C2C12 statin
Nc1nc2ccc(-c3nc4ccccc4o3)cc2s1	2	.	11	75*
Cc1ccccc1-c1noc(-c2ccccc2F)n1	67*	-1	107*	-2
N/C(=N\OC(=O)Cc1ccccc1[N+](=O)[O-])c1cccc(Br)c1	3	37*	-4	-6
COc1ccc(C(=O)NN=C2CCCC2)cc1	45*	0	.	-8
C[C@@H]1CN([C@H](C)CO)C(=O)Cc2cc(NC(=O)Cc3cn(C)c4ccccc34)ccc2O[C@H]1CN(C)Cc1ccc2c(c1)OCO2	1	.	.	79*
CCOc1cc(CNn2nnnc2N)ccc1OCC(=O)NC(C)(C)C	6	-1	-14	83*
CCc1ccc(OCc2ccc(C(=O)NCc3ccccn3)o2)cc1	46*	.	21	-5
Cc1noc(C)c1S(=O)(=O)N(C)C[C@@H]1OCCCC[C@@H](C)Oc2ccc(NS(C)(=O)=O)cc2C(=O)N([C@@H](C)CO)C[C@@H]1C	3	.	.	.
CCOc1cccc(C2C(C(=O)c3ccco3)=C(O)C(=O)N2c2nnc(C)s2)c1 (stereo unspecified)	12	90*	8	2
COc1ccc(NC(=O)N(C)C[C@H]2Oc3c(NC(=O)C4CC4)cccc3C(=O)N([C@H](C)CO)C[C@H]2C)cc1	-3	.	.	-5
Cc1c(C(=O)NCc2ccoc2)oc2ccc3c(c12)C(=O)CC(C)(C)O3	104*	.	52	6
C[C@@H]1CN([C@@H](C)CO)C(=O)c2cc(NC(=O)Nc3ccc4c(c3)OCO4)ccc2O[C@H]1CN(C)C(=O)Nc1ccc(C(F)(F)F)cc1	?	.	.	-19
COc1ccc(-c2coc3cc(OC4OC(CO)C(O)C(O)C4O)ccc3c2=O)cc1 (stereo unspecified)	26	41*	71	-5
O=[N+]([O-])c1ccccc1N=NNc1ccccc1	113*	14	41	-10
CCCC(=O)Nc1ccc(NC(=O)c2ccco2)c(OC)c1	63*	16	88*	-25
Cc1noc(C)c1NC(=O)Nc1ccc2c(c1)C(=O)N([C@H](C)CO)C[C@@H](C)[C@@H](CN(C)Cc1ccc(C(=O)O)cc1)OCCCC[C@H](C)O2	6	.	.	-14
CN(C)C(=O)C[C@@H]1CC[C@H]2[C@@H](COC[C@@H](O)CN2C(=O)C2CCCC2)O1	-3	.	.	14
Cc1ccnc(Nc2nc(-c3ccc(O)cc3)cs2)c1	50*	17	60	-3
C[C@H](CO)N1C[C@H](C)[C@H](CN(C)C)Oc2cc(-c3ccccc3F)ccc2S1(=O)=O	-3	.	.	20
COc1ccc(O)c(/C=N/N2CCCCC2)c1	6	33*	30	-26
Cc1ccc(C(=O)NC(=S)Nc2ccc(N3CCN(C(=O)c4ccco4)CC3)cc2)cc1	-11	-3	-19	-7
O=C(c1ccccc1)c1ccc(N2CCOCC2)c(F)c1	58*	30	70	.
C[C@H]1CCCCO[C@@H](CN(C)S(C)(=O)=O)[C@@H](C)CN([C@@H](C)CO)C(=O)c2cc(N(C)C)ccc2O1	-9	.	.	-4
Cc1noc(C)c1NC(=O)N(C)C[C@@H]1Oc2ccc(NC(=O)CCN3CCOCC3)cc2C(=O)N([C@H](C)CO)C[C@@H]1C	-5	.	.	.
Cc1ccc(-c2ccnc(-c3ccc(O)cc3)n2)cc1	.	28	22	.
SMILES	esBAF inh	Wnt bcat act	MITF TRPM1 HTS	C2C12 statin
CCCC#Cc1ccc2c(c1)O[C@@H](CN(C)C(=O)c1cnccn1)[C@H](C)CN([C@@H](C)CO)S2(=O)=O	-5	.	.	-21
CCOc1ccc2cc(/C=C/C(=O)c3ccco3)c(Cl)nc2c1	57*	.	.	-2
CO[C@H]1CN(C)C(=O)c2ccc(NC(=O)NC(C)C)cc2OC[C@@H](C)N(Cc2cocn2)C[C@H]1C	3	.	.	6
COc1ccc(S(=O)(=O)Nc2cccc3c2O[C@@H](CN(C)C(=O)Nc2ccccc2)[C@H](C)CN([C@H](C)CO)C3=O)cc1	-2	.	.	3
COc1cccc(NC(=O)N[C@H]2C=C[C@H](CC(=O)Nc3ccccc3)O[C@@H]2CO)c1	-4	.	.	1
COc1ccc2c(c1OC)C(=O)N(c1cccc(C(F)(F)F)c1)C2	46*	.	121*	-30
